# Experimental data taken from PubChem BioAssay (NCI).
# About 83,000 compounds went through this panel and 20% of them were active in at least one assay; those are over-represented in the sample as a whole.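 96-well plates, one dose, 48 hours. Percent growth reported; active if below 10.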 The source made the active and inactive calls.
# System: HL-60(TB) leukemia
# Test: NCI-60 one-dose screen, 48 h (100 = growth as untreated, 0 = no growth, -100 = all killed)
# Conditions: 10 µM unless noted
row,SMILES,growth
1,O=C1c2ccccc2C(=O)c2c1cccc2-n1nnc2ccccc21,82.1% (inactive)
2,C=CCOc1ccc(/C(Cl)=N/N=C(\Cl)c2cc(OC)c(OC)c(OC)c2)cc1,39.6% (inactive)
3,COc1ccc(Br)c(C=O)c1,-16.3% (active)
4,COc1nccc2c(Sc3ccccc3)nc(N)nc12,97.6% (inactive)
5,O=C(O)C(CCc1ccccc1)NCc1ccccc1 (stereo not given),110% (inactive)
6,C/C(=C\CCc1ccoc1)CC/C=C(\C)CCCN1CCC(CO)CC1,17.2% (inactive)
7,CCCC1Cc2cc(-n3nc(C)c4c3CC(C)(C)CC4=O)cc(NC3CCC(O)CC3)c2C(=O)N1 (stereo not given),-8.17% (active)
8,O=C(O)c1ccccc1NCc1ccco1,102% (inactive)
9,Cc1cc(C)cc(NCCC#N)c1,84.9% (inactive)
10,c1ccc2cc(Cn3cc(CSc4nc5ccccc5s4)nn3)ccc2c1,102% (inactive)
11,CC1CC(C(C)(C)C)C(=O)C(C(C)(C)C)C1 (stereo not given),107% (inactive)
12,Cc1ccc2nc3c(nc2c1)-c1cccc2cccc-3c12,93.5% (inactive)
13,COc1cc(/C=N/Nc2ncc(-c3cc4cc5c(cc4o3)OCO5)s2)cc(OC)c1OC,14.7% (inactive)
14,CC(C)CCC[C@@H](C)[C@H]1CC[C@H]2[C@@H]3CC=C4c5sc(Nc6cc(C(F)(F)F)cc(C(F)(F)F)c6)nc5CC[C@]4(C)[C@H]3CC[C@]12C,101% (inactive)
15,N#Cc1c(NCc2ccccc2I)sc2c1CCCCC2,100% (inactive)
16,CC(C)COC(=O)NC(C)(C)C,85.2% (inactive)
17,Cc1ccc2[nH]c3nc4cccnc4c(C)c3c2c1,83.5% (inactive)
18,CCCCCCCCCCCCCC[n+]1ccccc1,-70.3% (active)
19,COc1ccc(CNC(=O)C(=O)[C@H](Cc2ccccc2)NC(=O)c2[nH]c3ccccc3c(=O)c2C)cc1,110% (inactive)
20,O=C(CSc1nnc(-c2cc(-c3ccccc3)nc3ccccc23)n1-c1ccccc1)Nc1ccc(C(=O)/C=C/c2ccc(Cl)cc2)cc1,89% (inactive)

row,SMILES,growth
1,CCSc1ccc(C2C(Br)C(=O)N2c2cc(OC)c(OC)c(OC)c2)cc1 (stereo not given),-9.14% (active)
2,NC(=O)c1cc(Cl)ccc1NC(=O)/C=C/c1ccccc1,-30.8% (active)
3,O=C(/C=C/c1ccco1)c1ccc(Nc2ccnc3cc(Cl)ccc23)cc1,6.28% (active)
4,CCCCCCCCCCCCCCCCCCSC1=CC(=O)C(OC)=C(OC)C1=O,66.9% (inactive)
5,COc1ccc(C2CC(c3ccc(OC)cc3O)=NN2c2ccc(S(N)(=O)=O)cc2)cc1 (stereo not given),-23.2% (active)
6,O=C1c2cccc3cccc(c23)C(=O)N1CCCCN1CCN(CCCCOc2ccc(-c3nc4ccc(N5CCOCC5)cc4[nH]3)cc2)CC1,92.6% (inactive)
7,O=C1CCCCN1CCCCC#Cc1ccccc1C#Cc1ccccn1,78.2% (inactive)
8,Cc1ccc(C(=O)/C(=C/c2ccc([N+](=O)[O-])cc2)SCc2ccc(Cl)cc2)cc1,58% (inactive)
9,COc1ccc(-c2cc(-c3cccnc3)nc(S(=O)(=O)CC(=O)Nc3ccc(C)cc3)c2C#N)cc1OC,113% (inactive)
10,CC(=O)c1ccc(Br)c([N+](=O)[O-])c1,122% (inactive)
11,Nc1ccn(C2O[C@H](CO)[C@@H](O)[C@H]2O)c(=O)n1 (stereo not given in full),99.7% (inactive)
12,Nc1ccccc1C#C/C=C\C#Cc1cccc(O)c1,12.6% (inactive)
13,COc1cc(-c2nc(SCCC(C)C)nc(Nc3ccc(S(N)(=O)=O)cc3)c2C#N)cc(OC)c1OC,-18.9% (active)
14,Cc1c(Cl)cc(-n2c(=O)c3ccccc3c3ccccc3c2=O)cc1Cl,90.8% (inactive)
15,CN1CCN(C)c2cncc(Br)c2C1=O,96.4% (inactive)
16,O=c1c2c(c3ccccc3n1-c1ccccc1)NC(=S)NC2c1ccc(Cl)cc1 (stereo not given),22.1% (inactive)
17,CC(=O)C1=C(C)NC(SCc2nnc(-c3ccc(C)cc3)o2)=NC1c1ccc(F)cc1 (stereo not given),80.8% (inactive)
18,O=S(=O)(Oc1ccc(Br)cc1)c1ccc(Cl)cc1,85.3% (inactive)
19,Nc1ncnc2c1c(-c1ccc(Oc3ccccc3)cc1)nn2C[C@@H]1SSC[C@@H]1O,-0.213% (active)
20,CCCCCCC/C=C/[C@H]1O[C@]2(O)C(=O)C=C3C[C@@H](O[C@@H]4O[C@H](CO)[C@@H](O)C(O)[C@@H]4O)C[C@@H]3[C@H]2C=C1C (stereo not given in full),-46.4% (active)
